Measurements reported in PubChem BioAssay (NCI).
About 83,000 compounds went through this panel and 20% of them were active in at least one assay; those are over-represented in the sample as a whole.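 Assay: single dose, 48 h. Readout: percent growth (0 = no net growth; negative = cell death). Active: <10.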 Unmarked numbers belong to inactive results. The source made the active and inactive calls.

Key:
Assay in all cases: NCI-60 one-dose screen, 48 h (100 = growth as untreated, 0 = no growth, -100 = all killed)
Details in all cases: 10 µM unless noted
[1] = system: NCI-H23 lung
[2] = system: NCI-H226 lung
[3] = system: NCI-H322M lung
[4] = system: HOP-62 NSCLC
[5] = system: NCI-H460 lung
[6] = system: HOP-92 NSCLC
[7] = system: NCI-H522 lung
[8] = system: A549/ATCC NSCLC
[9] = system: 786-0 renal
[10] = system: COLO 205 colon
[11] = system: DU-145 prostate
[12] = system: K-562 leukemia
[13] = system: MALME-3M melanoma
[14] = system: MDA-MB-231 breast
[15] = system: RXF 393 renal
[16] = system: SF-268 CNS
[17] = system: SF-539 CNS
[18] = system: UACC-257 melanoma
[19] = system: M14 melanoma
[20] = system: SF-295 CNS

Row | SMILES | growth [1] | growth [2] [%] | growth [3] [%] | growth [4] | growth [5] | growth [6] | growth [7] | growth [8] | growth [9] | growth [10] | growth [11] | growth [12] | growth [13] | growth [14] | growth [15] | growth [16] | growth [17] | growth [18] | growth [19] | growth [20] [%]
1 | COc1cc(-c2nc(-c3ccccc3)c(-c3ccccc3)[nH]2)cc(OC)c1O | -31.9% (active) | 48.9 | 13 | -26.5% (active) | -37.5% (active) | 38.2% | -23% (active) | -30.9% (active) | 19.3% | -73.8% (active) | -23.5% (active) | 3.86% (active) | -28.9% (active) | 0.0647% (active) | -48.8% (active) | 4.5% (active) | 0.938% (active) | 6.33% (active) | -18.8% (active) | –
2 | CCN(CC)CCCCCNc1cc(OC(=O)c2ccccc2)cc2cccnc12 | 92% | 118 | 102 | 98.7% | 163% | 99.1% | 124% | 122% | 100% | 17.3% | 111% | 23.8% | 95.3% | 88.2% | – | 93.2% | 150% | 120% | 101% | 110
3 | Cc1cc(Cl)c2c(N(C)C)cccc2n1 | 96% | 101 | 89.9 | 102% | 104% | 115% | -75.5% (active) | 100% | 102% | 105% | 106% | 59.5% | 87.2% | 92.8% | 116% | 111% | 106% | 102% | 92% | –
4 | Cc1ccc(Nc2c(C(N)=O)cnc3ccc(S(=O)(=O)Nc4cc(C)on4)cc23)cc1 | 95.1% | 95 | 95.8 | 89.8% | 103% | 84.1% | 92.2% | 103% | 106% | 101% | 109% | 117% | 108% | 99.5% | 105% | 104% | 92.7% | 101% | 100% | –
5 | Cc1ccc(-c2ccc(Nc3ccccc3)nn2)cc1S(N)(=O)=O | 96.2% | 99.2 | 108 | 107% | 82.9% | 98.9% | 96.1% | 79.4% | 103% | 96% | 85.2% | 21.3% | 73.5% | 89.2% | 91.8% | 97.4% | 82.3% | 96.4% | 83.2% | –
6 | CN1CCN(c2nc(-c3cccc4ccccc34)nc3sc4c(c23)CCCCCC4)CC1 | 92.2% | 74.4 | 104 | 75.4% | 91.4% | -0.421% (active) | 88.7% | 95.5% | 87.7% | 91.7% | 102% | 85.3% | 81.3% | 61.8% | 60.9% | 82% | 86% | 94.4% | 93.2% | –
7 | NS(=O)(=O)c1ccc(CCNC(=O)/C=C/c2ccc(Cl)cc2)cc1 | 107% | 107 | 107 | 97.5% | 98% | 100% | 89.8% | 95.9% | 102% | 110% | 99.5% | 90.4% | 90.4% | 98.4% | 122% | 95.6% | 101% | 104% | 99.2% | –
8 | Fc1ccc2nc(-c3cc(-c4ccc5c(c4)OCO5)n[nH]3)[nH]c2c1 | 64% | 66.1 | 64.9 | 75.5% | 40.9% | 64.9% | 33.7% | 60.1% | 56.8% | 84.7% | 78.3% | 15.5% | 57.7% | 67.6% | 63.1% | 77.5% | 56.3% | 84.9% | 49.5% | –
9 | COc1ccc2c(c1)C/C(=C\c1cc(-c3cc(OC)c(OC)c(OC)c3)n[nH]1)C2=O | 90.2% | 82.3 | 93.9 | 103% | 106% | 79.1% | 60.6% | 92.9% | 95.9% | 109% | 113% | 53.7% | 108% | 78.9% | 94.9% | 100% | 89.5% | 97.3% | 100% | –
10 | CC(CNc1nc(Nc2ccc(Cl)c(Cl)c2)nc(C(Cl)(Cl)Cl)n1)N(C)C (centres undefined) | 14.2% | 40.8 | 27.6 | -68.4% (active) | -63% (active) | -17.7% (active) | -86.8% (active) | 4.96% (active) | -77.3% (active) | -77.7% (active) | 5.37% (active) | -54% (active) | 15.6% | -62.6% (active) | -24.3% (active) | 11.5% | 16.3% | -8.37% (active) | -60.6% (active) | –
11 | CC1=CC(=O)N(c2cccc3c(N4C(=O)C=C(C)C4=O)cccc23)C1=O | 79.4% | 100 | 102 | 100% | 113% | 78.6% | -74.6% (active) | 96.5% | 96.3% | -45.6% (active) | 72.3% | 6.92% (active) | – | 107% | -10.7% (active) | 106% | 32.7% | 82.4% | 96.2% | 121
12 | Cn1cc(-c2nc(-c3cn(C)c4ncccc34)cs2)c2cc(F)ccc21 | 43.3% | 68.8 | 57 | 53.7% | 15.8% | 72.4% | -0.482% (active) | 38.1% | 45.9% | 31.3% | 57.4% | 16% | – | 47.1% | 30.8% | 52.2% | 26.6% | 61.7% | 17.2% | 16.3
13 | Cn1cc(-c2csc(-c3cn(C(=O)OC(C)(C)C)c4ccccc34)n2)c2cccnc21 | 70.4% | 91.4 | 103 | 73.7% | 60.7% | 57.1% | -8.18% (active) | 52.9% | 76.6% | 64.8% | 92.7% | 23.3% | – | 65.4% | 80.1% | 81.6% | 71.4% | 82.9% | 54.8% | 48.2
14 | Cn1cc(-c2nc(-c3c[nH]c4ncccc34)cs2)c2cc(Br)ccc21 | 93.5% | 95.7 | 76.4 | 109% | 81.7% | 89.1% | 86.5% | 86.7% | 80.6% | 106% | 73.2% | 59.5% | – | 84.6% | 75.7% | 99.1% | 108% | 120% | 75.5% | 84.6
15 | Nc1ccc(Br)cn1 | 104% | 99.9 | 104 | 101% | 106% | 89.4% | 95.4% | 103% | 106% | 113% | 112% | 117% | – | 99.3% | 108% | 110% | 99.1% | 106% | 98.6% | 114
16 | COc1ccc2c(c1)c(-c1nc(-c3c[nH]c4ncccc34)cs1)cn2C | 71.8% | 80.6 | 46.6 | 90.4% | 40.1% | 60.7% | 77.9% | 81.7% | 70.1% | 83.7% | 72.5% | 41% | – | 55.3% | 57.2% | 97% | 66.2% | 85.1% | 63.7% | 86
